Results filed as inconclusive are left out. Where a call stands in place of a potency, no number is given. Unmarked numbers belong to inactive results. The source made the active and inactive calls. Calls follow the shape of the dose curve; as a rule, active = well fitted curve in the direction sought with a large enough effect in the repeat runs; inconclusive = weak or mixed curves; inactive = no such curve, though single readings can be large; an effect the other way counts as inactive or inconclusive. Where a SMILES comes first, the peptide text is derived from it. [ ]: non-standard residue; d: D form. pGlu = O=C1CC[C@@H](C(=O)O)N1
Experiments:
[1] = target: Cytochrome P450 2C19 (Homo sapiens) (UniProt P33261); test: Cytochrome P450 Family 2 Subfamily C Member 19 (CYP2C19) small molecule antagonists: luciferase reporter qHTS assay (AID 1671197); also: nearly all actives have a fitted effect of over 65% in size; as to activity change, negative = inhibition: series mostly up to about 120 µM
In short: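 Light output is proportional to CYP2C19 activity: proluciferin substrate is converted to luciferin, then detected by a luciferin detection reagent that also stops the 1 h, 37C NADPH-driven reaction. Ketoconazole serves as positive control.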

[2] = target: Cytochrome P450 2C9 (Homo sapiens) (UniProt P11712); test: Cytochrome P450 Family 2 Subfamily C Member 9 (CYP2C9) small molecule antagonists: luciferase reporter qHTS assay (AID 1671198); also: nearly all actives have a fitted effect of over 50% in size; as to activity change, negative = inhibition: series mostly up to about 120 µM
In short: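 Enzyme-substrate mix preincubated with compound 10 min at room temperature; reaction started with NADPH regeneration solution, 1 h 37C. Luminescent luciferin product read after 20 min detection reagent.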

[3] = target: Cytochrome P450 1A2 (Homo sapiens) (UniProt P05177); test: Cytochrome P450 Family 1 Subfamily A Member 2 (CYP1A2) small molecule antagonists: luciferase reporter qHTS assay (AID 1671199); also: nearly all actives have a fitted effect of over 50% in size; as to activity change, negative = inhibition: series mostly up to about 120 µM
In short: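 Luminescence from luciferin formed by CYP1A2 from a proluciferin substrate, read 20 min after detection reagent. Compound was pre-incubated 10 min with enzyme-substrate, and reaction started with NADPH regeneration solution for 1 h at room temperature; furafylline control.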

[4] = target: Voltage-gated inwardly rectifying potassium channel KCNH2 (Homo sapiens) (UniProt Q12809); test: Human Ether-a-go-go-Related Gene (hERG) channel small molecule antagonists: fluorescence cell-based qHTS assay (AID 1671200); also: nearly all actives have a fitted effect of over 50% in size;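 as to activity change, negative = inhibition: hERG-expressing U2OS cells given a thallium stimulus after FluxOR II dye loading; series mostly up to about 77 µM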
In short: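 Channel function was assessed by thallium flux. Cells seeded the previous day and kept at 37 C took up FluxOR II dye over 1 h in the dark at room temperature, then sat another 10 min before stimulation.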

[5] = target: Cytochrome P450 3A4 (Homo sapiens) (UniProt P08684); test: Cytochrome P450 Family 3 Subfamily A Member 4 (CYP3A4) small molecule antagonists: luciferase reporter qHTS assay (AID 1671201); also: nearly all actives have a fitted effect of over 50% in size; as to activity change, negative = inhibition: series mostly up to about 120 µM
In short: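 Compounds in DMSO were pin-transferred onto CYP3A4 enzyme-substrate mix and held 10 min at room temperature. NADPH regenerating solution started the reaction for 1 h; luciferin detection reagent stopped it, and luminescence was read after 20 min.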
Potency is read from the fitted curve at half-maximal effect.

Sequence of Cytochrome P450 3A4 (Homo sapiens) (P08684 whole entry, looked up): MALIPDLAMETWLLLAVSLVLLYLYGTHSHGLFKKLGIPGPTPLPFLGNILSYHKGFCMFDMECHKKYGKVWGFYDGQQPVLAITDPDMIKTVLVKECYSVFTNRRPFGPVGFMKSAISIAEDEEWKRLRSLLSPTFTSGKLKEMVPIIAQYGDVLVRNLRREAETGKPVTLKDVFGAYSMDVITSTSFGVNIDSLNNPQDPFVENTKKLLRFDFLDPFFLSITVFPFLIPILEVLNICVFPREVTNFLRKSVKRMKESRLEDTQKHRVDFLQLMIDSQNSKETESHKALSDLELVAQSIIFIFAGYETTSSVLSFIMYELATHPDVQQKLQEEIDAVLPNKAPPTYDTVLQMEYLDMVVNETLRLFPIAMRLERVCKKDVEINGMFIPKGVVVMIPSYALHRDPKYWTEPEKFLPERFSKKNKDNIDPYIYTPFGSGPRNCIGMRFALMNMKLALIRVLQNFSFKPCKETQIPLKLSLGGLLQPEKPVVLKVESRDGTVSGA
Sequence of Cytochrome P450 2C9 (Homo sapiens) (P11712 whole entry, looked up): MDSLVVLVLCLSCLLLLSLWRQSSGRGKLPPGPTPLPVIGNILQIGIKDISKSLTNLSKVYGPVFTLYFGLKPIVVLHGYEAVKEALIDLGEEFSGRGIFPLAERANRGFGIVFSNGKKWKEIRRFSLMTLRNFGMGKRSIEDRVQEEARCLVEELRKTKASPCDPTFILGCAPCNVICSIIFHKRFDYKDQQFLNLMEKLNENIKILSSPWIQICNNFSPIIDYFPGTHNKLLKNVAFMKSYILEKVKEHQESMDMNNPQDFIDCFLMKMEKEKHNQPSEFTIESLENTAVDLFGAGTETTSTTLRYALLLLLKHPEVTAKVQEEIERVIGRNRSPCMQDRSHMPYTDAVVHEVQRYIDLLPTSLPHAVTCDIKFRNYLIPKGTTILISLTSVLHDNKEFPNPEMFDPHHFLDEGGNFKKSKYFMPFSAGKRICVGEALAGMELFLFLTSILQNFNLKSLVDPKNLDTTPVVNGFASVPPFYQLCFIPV
Sequence of Cytochrome P450 2C19 (Homo sapiens) (P33261 whole entry, looked up): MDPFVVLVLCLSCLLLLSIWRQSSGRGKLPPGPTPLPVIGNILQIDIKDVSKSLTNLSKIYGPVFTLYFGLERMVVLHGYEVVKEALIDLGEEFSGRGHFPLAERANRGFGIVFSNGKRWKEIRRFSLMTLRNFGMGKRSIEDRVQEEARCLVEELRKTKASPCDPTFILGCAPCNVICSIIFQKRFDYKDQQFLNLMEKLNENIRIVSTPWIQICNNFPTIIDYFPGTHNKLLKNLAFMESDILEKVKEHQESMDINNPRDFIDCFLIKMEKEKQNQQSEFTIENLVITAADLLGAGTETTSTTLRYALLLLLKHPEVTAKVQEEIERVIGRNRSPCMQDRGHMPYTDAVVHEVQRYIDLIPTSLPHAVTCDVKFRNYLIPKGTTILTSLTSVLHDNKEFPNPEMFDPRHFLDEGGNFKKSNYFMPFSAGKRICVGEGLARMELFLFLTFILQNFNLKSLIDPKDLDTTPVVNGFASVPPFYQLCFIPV
Sequence of Voltage-gated inwardly rectifying potassium channel KCNH2 (Homo sapiens) (Q12809 whole entry, looked up): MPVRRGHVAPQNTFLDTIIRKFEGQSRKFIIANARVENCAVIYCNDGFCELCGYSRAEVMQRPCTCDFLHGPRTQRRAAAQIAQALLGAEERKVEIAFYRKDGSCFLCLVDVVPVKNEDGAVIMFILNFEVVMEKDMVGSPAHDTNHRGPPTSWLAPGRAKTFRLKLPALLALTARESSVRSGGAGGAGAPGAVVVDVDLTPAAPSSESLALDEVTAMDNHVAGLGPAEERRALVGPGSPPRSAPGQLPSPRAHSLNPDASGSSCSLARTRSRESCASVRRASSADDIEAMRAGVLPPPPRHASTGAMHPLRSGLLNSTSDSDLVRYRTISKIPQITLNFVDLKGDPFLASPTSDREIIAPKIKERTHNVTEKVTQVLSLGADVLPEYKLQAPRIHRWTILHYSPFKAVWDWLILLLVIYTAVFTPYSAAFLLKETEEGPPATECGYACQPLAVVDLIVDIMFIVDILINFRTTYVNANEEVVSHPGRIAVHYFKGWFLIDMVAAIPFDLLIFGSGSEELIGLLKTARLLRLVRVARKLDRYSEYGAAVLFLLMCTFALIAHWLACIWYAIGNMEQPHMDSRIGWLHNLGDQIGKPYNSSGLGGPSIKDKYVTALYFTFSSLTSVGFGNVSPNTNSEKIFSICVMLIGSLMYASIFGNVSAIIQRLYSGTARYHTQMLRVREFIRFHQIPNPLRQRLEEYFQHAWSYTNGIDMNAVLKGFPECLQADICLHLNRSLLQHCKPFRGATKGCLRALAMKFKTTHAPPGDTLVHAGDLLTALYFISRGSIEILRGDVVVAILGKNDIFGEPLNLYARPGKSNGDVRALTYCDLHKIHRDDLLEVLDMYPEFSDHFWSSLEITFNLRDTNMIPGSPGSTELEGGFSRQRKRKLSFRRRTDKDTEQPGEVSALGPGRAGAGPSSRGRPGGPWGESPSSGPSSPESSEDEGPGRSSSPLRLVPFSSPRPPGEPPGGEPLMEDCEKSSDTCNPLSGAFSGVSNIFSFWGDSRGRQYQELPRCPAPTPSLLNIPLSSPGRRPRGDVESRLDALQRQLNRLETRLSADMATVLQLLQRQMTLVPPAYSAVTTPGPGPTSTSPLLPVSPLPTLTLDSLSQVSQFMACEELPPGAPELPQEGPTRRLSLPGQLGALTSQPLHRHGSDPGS
Sequence of Cytochrome P450 1A2 (Homo sapiens) (P05177 whole entry, looked up): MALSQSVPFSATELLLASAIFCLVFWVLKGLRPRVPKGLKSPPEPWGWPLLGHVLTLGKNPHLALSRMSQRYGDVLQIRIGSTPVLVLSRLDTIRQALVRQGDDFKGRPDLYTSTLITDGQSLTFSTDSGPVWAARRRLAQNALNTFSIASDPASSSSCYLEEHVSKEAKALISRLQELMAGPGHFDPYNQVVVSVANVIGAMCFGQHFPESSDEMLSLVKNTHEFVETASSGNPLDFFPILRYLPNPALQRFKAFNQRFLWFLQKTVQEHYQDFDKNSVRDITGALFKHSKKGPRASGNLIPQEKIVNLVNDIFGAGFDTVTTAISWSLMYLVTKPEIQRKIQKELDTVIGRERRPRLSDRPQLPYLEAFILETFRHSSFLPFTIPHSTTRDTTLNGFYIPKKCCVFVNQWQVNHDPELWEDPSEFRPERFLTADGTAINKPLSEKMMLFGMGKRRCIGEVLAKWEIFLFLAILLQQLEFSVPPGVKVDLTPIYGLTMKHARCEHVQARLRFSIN

NCCCC[C@H](N[C@@H](CCc1ccccc1)C(=O)O)C(=O)N1CCC[C@H]1C(=O)O
Potency [1]: inactive | Potency [2]: inactive

C=C(C)C(=O)OCC1CCCO1 (centres undefined)
Potency [1]: inactive | Potency [2]: inactive | Potency [3]: inactive | Potency [4]: inactive | Potency [5]: inactive

CCCCCCCCCCOc1cc2c(=O)c(C(=O)OCC)c[nH]c2cc1OCC
activity change, negative = inhibition [1]: 52.8% [at 10.5 µM] | activity change, negative = inhibition [2]: 6.88% [at 10.5 µM] | activity change, negative = inhibition [3]: 7.05% [at 10.5 µM] | activity change, negative = inhibition [4]: 1.67% [at 6.97 µM] | activity change, negative = inhibition [5]: 13.5% [at 10.5 µM]

CCN(C=O)CC
Potency [1]: inactive | Potency [2]: inactive | Potency [3]: inactive | Potency [4]: inactive | Potency [5]: inactive

COc1cc(C(=O)NCc2ccc(OCCN(C)C)cc2)cc(OC)c1OC
Potency [1]: inactive | Potency [2]: inactive | Potency [3]: inactive | Potency [4]: inactive

O=C(O)CCSCCC(=O)O
Potency [1]: inactive | Potency [2]: inactive | Potency [3]: inactive | Potency [4]: inactive | Potency [5]: inactive

C=C(C)C(=O)OCCOCCOCCOCCOC(=O)C(=C)C
Potency [1]: 71 µM (active) | Potency [2]: 63.3 µM (active) | Potency [3]: 63.3 µM (active) | Potency [4]: inactive

C[C@H]1C[C@H]2[C@@H]3CCC4=CC(=O)C=C[C@]4(C)[C@H]3C(=O)C[C@]2(C)[C@@]1(O)C(=O)CO
Potency [1]: inactive | Potency [2]: 13.8 µM (active) | Potency [3]: 27.5 µM (active) | Potency [4]: inactive | Potency [5]: inactive

Cc1nc(C2CCCCC2)c(-c2ccc(S(N)(=O)=O)c(F)c2)o1
Potency [1]: 38.9 µM (active) | Potency [2]: 3.47 µM (active) | Potency [3]: inactive | Potency [4]: inactive

COCCOC[C@H](CC1(C(=O)NC2CCC(C(=O)O)CC2)CCCC1)C(=O)Oc1ccc2c(c1)CCC2 (some centres undefined)
Potency [1]: inactive | Potency [2]: inactive | Potency [3]: inactive | Potency [4]: inactive

O=Cc1cccc(Br)c1
Potency [1]: 18.3 µM (active) | Potency [2]: 40.9 µM (active) | Potency [3]: 16.3 µM (active) | Potency [4]: inactive | Potency [5]: 81.7 µM (active)

Cc1ccc(-c2ccccc2C#N)cc1
Potency [1]: 17.4 µM (active) | Potency [2]: 15.5 µM (active) | Potency [3]: 13.8 µM (active) | Potency [4]: inactive

c1ccc(CCc2ccccc2)cc1
Potency [1]: inactive | Potency [2]: inactive | Potency [3]: inactive | Potency [4]: inactive | Potency [5]: inactive

CCNC(=O)[C@@H]1CCCN1C(=O)[C@H](CCCN=C(N)N)NC(=O)[C@H](CC(C)C)NC(=O)CNC(=O)[C@H](Cc1ccc(O)cc1)NC(=O)[C@H](CO)NC(=O)[C@H](Cc1c[nH]c2ccccc12)NC(=O)[C@H](Cc1cnc[nH]1)NC(=O)[C@@H]1CCC(=O)N1 ([pGlu]HWSYGLRP-NHEt)
Potency [1]: inactive | Potency [2]: inactive | Potency [3]: inactive | Potency [4]: inactive

COc1c(N2CCNC(C)C2)c(F)cc2c(=O)c(C(=O)O)cn(C3CC3)c12 (centres undefined)
Potency [1]: inactive | Potency [2]: inactive | Potency [3]: inactive | Potency [4]: inactive | Potency [5]: inactive

CC(N)C12CC3CC(CC(C3)C1)C2 (centres undefined)
Potency [1]: inactive | Potency [2]: inactive | Potency [3]: inactive | Potency [4]: inactive | Potency [5]: inactive

CC1=NS(=O)(=O)c2cc(Cl)ccc2N1
Potency [1]: inactive | Potency [2]: inactive | Potency [3]: 15.5 µM (active) | Potency [4]: inactive | Potency [5]: inactive

O=C1CCCCCCCCCCCCCCO1
Potency [1]: inactive

CC(C)[C@H]1CC[C@@H](C)CC1=O
Potency [1]: inactive | Potency [2]: inactive | Potency [3]: inactive | Potency [4]: inactive | Potency [5]: inactive

CCN1C=CN(C)C1C (centres undefined)
Potency [1]: inactive | Potency [2]: inactive | Potency [3]: inactive | Potency [4]: inactive | Potency [5]: inactive

O=C(c1ccccc1O)c1ccccc1O
Potency [1]: 11.1 µM (active) | Potency [2]: 62.6 µM (active) | Potency [3]: 3.52 µM (active) | Potency [4]: inactive

CN(C)CCN(C)CCN(C)C
Potency [1]: inactive | Potency [2]: inactive | Potency [3]: inactive | Potency [4]: inactive | Potency [5]: inactive

O=S(=O)(O)c1cccc(S(=O)(=O)O)c1
Potency [1]: inactive | Potency [2]: inactive | Potency [3]: inactive | Potency [4]: inactive | Potency [5]: inactive

CCCCCC(C)N (centres undefined)
Potency [1]: inactive | Potency [2]: inactive | Potency [3]: inactive | Potency [4]: inactive | Potency [5]: inactive

[K+]
Potency [1]: inactive | Potency [2]: inactive | Potency [3]: inactive | Potency [4]: inactive | Potency [5]: inactive

CCC(C(=O)NC(=O)NC(C)=O)c1ccccc1 (centres undefined)
Potency [1]: inactive | Potency [2]: inactive | Potency [3]: inactive | Potency [4]: inactive | Potency [5]: inactive

CCOC(=O)COc1cc(-n2ncc(C(F)(F)F)c(C)c2=O)c(F)cc1Cl
Potency [1]: 35.6 µM (active) | Potency [2]: 31.7 µM (active) | Potency [3]: 35.6 µM (active) | Potency [4]: 43.6 µM (active)

CC[C@H]1OC(=O)[C@H](C)[C@@H](O[C@H]2C[C@@](C)(OC)[C@@H](O)[C@H](C)O2)[C@H](C)[C@@H](O[C@@H]2O[C@H](C)C[C@H](N(C)C)[C@H]2O)[C@](C)(OC)C[C@@H](C)C(=O)[C@H](C)[C@@H](O)[C@]1(C)O
Potency [1]: 63.8 µM (active) | Potency [2]: inactive | Potency [3]: inactive | Potency [4]: inactive

COc1ccnc(CS(=O)c2nc3cc(OC(F)F)ccc3[nH]2)c1OC (centres undefined)
Potency [1]: 8.99 µM (active)

CC(=O)Nc1ccc(OCC(O)CNC(C)C)cc1 (centres undefined)
Potency [1]: inactive | Potency [2]: inactive | Potency [3]: inactive | Potency [4]: inactive | Potency [5]: inactive

CCOC(=O)CCC(=O)OCC
Potency [1]: inactive | Potency [2]: 35.6 µM (active) | Potency [3]: inactive | Potency [4]: inactive | Potency [5]: inactive

CC(C)COC(=O)c1ccc(N)cc1
Potency [1]: 21.9 µM (active) | Potency [2]: 13.8 µM (active) | Potency [3]: 6.92 µM (active) | Potency [4]: inactive

NC(=O)N[C@@H](CCC(=O)O)C(=O)O
Potency [1]: inactive | Potency [2]: inactive | Potency [3]: inactive | Potency [4]: inactive | Potency [5]: inactive

C[C@@H]1CCC[C@H](C)N1
Potency [1]: inactive | Potency [2]: inactive | Potency [3]: inactive | Potency [4]: inactive | Potency [5]: inactive

— PubChem BioAssay (Tox21)
